Results taken from the supplement of paper PMC7411054.
Counter-ions that a name gives are not always drawn.

Tests used:
Test in all cases: phenotypically active (imaging signature differs from DMSO and reproducible) at any of 0.3-9 uM (binary (1 = active, 0 = inactive)); higher = active
Conditions in all cases: treatment time: 24 h
[1] = tested on: A549-ACTB-RAB5A
How it was run: (§1)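 Each of fifteen gene-edited A549, HepG2 and WPMY1 reporter lines, marked with BFP for segmentation and GFP and RFP/FusionRed, was treated in four wells at 0.3, 1, 3 or 9 µM for 24 h prior to live imaging. Normalisation of per-well live-cell features used solvent control wells. Deviation needed ≥3 of 4 wells beyond the 95th percentile of control Euclidean distances, and reproducibility needed a median replicate Pearson correlation above the 95th percentile of non-replicates. Both were required for phenotypic activity.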

[2] = tested on: A549-CANX-COX4
How it was run: as §1

[3] = tested on: A549-GM130-SQSTM1
How it was run: as §1

[4] = tested on: A549-TP53BP1-CLTA
How it was run: as §1

[5] = tested on: A549-TUBA1B-RELA
How it was run: as §1

[6] = tested on: HepG2-ACTB-RAB5A
How it was run: as §1

[7] = tested on: HepG2-CANX-COX4
How it was run: as §1

[8] = tested on: HepG2-GM130-SQSTM1
How it was run: as §1

[9] = tested on: HepG2-TP53BP1-CLTA
How it was run: as §1

[10] = tested on: HepG2-TUBA1B-RELA
How it was run: as §1

[11] = tested on: WPMY1-ACTB-RAB5A
How it was run: as §1

[12] = tested on: WPMY1-CANX-COX4
How it was run: as §1

[13] = tested on: WPMY1-GM130-SQSTM1
How it was run: as §1

[14] = tested on: WPMY1-TP53BP1-CLTA
How it was run: as §1

[15] = tested on: WPMY1-TUBA1B-RELA
How it was run: as §1

Measured: phenotypically active

NNCCc1ccccc1 [phenelzine]
inactive: [1] 0 | [2] 0 | [3] 0 | [4] 0 | [5] 0 | [6] 0 | [7] 0 | [8] 0 | [9] 0 | [10] 0 | [11] 0 | [12] 0 | [13] 0 | [14] 0 | [15] 0

CC(=O)/N=c1/sc(S(N)(=O)=O)nn1C [methazolamide]
inactive: [1] 0 | [2] 0 | [3] 0 | [4] 0 | [5] 0 | [6] 0 | [7] 0 | [8] 0 | [9] 0 | [10] 0 | [11] 0 | [12] 0 | [13] 0 | [14] 0 | [15] 0

CCN(CC)CC(=O)Nc1c(C)cccc1C [lidocaine]
inactive: [1] 0 | [2] 0 | [3] 0 | [4] 0 | [5] 0 | [6] 0 | [7] 0 | [8] 0 | [9] 0 | [10] 0 | [11] 0 | [12] 0 | [13] 0 | [14] 0 | [15] 0

O=C(NC(CO)C(O)c1ccc([N+](=O)[O-])cc1)C(Cl)Cl (stereo not given) [Chloramphenicol]
inactive: [1] 0 | [2] 0 | [3] 0 | [4] 0 | [5] 0 | [6] 0 | [7] 0 | [8] 0 | [9] 0 | [10] 0 | [11] 0 | [12] 0 | [13] 0 | [14] 0 | [15] 0

CC(C)C(=O)SCCCCC[C@H](NC(=O)OC(C)(C)C)C(=O)NC12CC3CC(CC(C3)C1)C2
inactive: [1] 0 | [2] 0 | [3] 0 | [4] 0 | [5] 0 | [6] 0 | [7] 0 | [8] 0 | [9] 0 | [10] 0 | [11] 0 | [12] 0 | [13] 0 | [14] 0 | [15] 0

Cc1ccc2ccc(C(Nc3ccccc3)c3ccccc3)c(O)c2n1 (stereo not given)
inactive: [1] 0 | [2] 0 | [3] 0 | [4] 0 | [5] 0 | [6] 0 | [7] 0 | [8] 0 | [9] 0 | [10] 0 | [11] 0 | [12] 0 | [13] 0 | [14] 0 | [15] 0

CCC(NC(C)C)C(O)c1ccc(O)c(O)c1 (stereo not given) [isoetharine]
inactive: [1] 0 | [2] 0 | [3] 0 | [4] 0 | [5] 0 | [6] 0 | [7] 0 | [8] 0 | [9] 0 | [10] 0 | [11] 0 | [12] 0 | [13] 0 | [14] 0 | [15] 0

CO/N=C/C1=CCCN(C)C1 [Milameline hydrochloride]
inactive: [1] 0 | [2] 0 | [3] 0 | [4] 0 | [5] 0 | [6] 0 | [7] 0 | [8] 0 | [9] 0 | [10] 0 | [11] 0 | [12] 0 | [13] 0 | [14] 0 | [15] 0

CC(Oc1ccc(O)cc1)(P(=O)(O)O)P(=O)(O)O
inactive: [1] 0 | [2] 0 | [3] 0 | [4] 0 | [5] 0 | [6] 0 | [7] 0 | [8] 0 | [9] 0 | [10] 0 | [11] 0 | [12] 0 | [13] 0 | [14] 0 | [15] 0

CC(C)(C(=O)O)c1ccc(C(O)CCCN2CCC(C(O)(c3ccccc3)c3ccccc3)CC2)cc1 (stereo not given) [fexofenadine]
inactive: [1] 0 | [2] 0 | [3] 0 | [4] 0 | [5] 0 | [6] 0 | [7] 0 | [8] 0 | [9] 0 | [10] 0 | [11] 0 | [12] 0 | [13] 0 | [14] 0 | [15] 0

COc1ccc(C(C)=O)c(O)c1 [2'-Hydroxy-4'-Methoxyacetophenone]
inactive: [1] 0 | [2] 0 | [3] 0 | [4] 0 | [5] 0 | [6] 0 | [7] 0 | [8] 0 | [9] 0 | [10] 0 | [11] 0 | [12] 0 | [13] 0 | [14] 0 | [15] 0

Nc1c2c(nc3ccccc13)CCCC2 [tacrine]
inactive: [1] 0 | [2] 0 | [3] 0 | [4] 0 | [5] 0 | [6] 0 | [7] 0 | [8] 0 | [9] 0 | [10] 0 | [11] 0 | [12] 0 | [13] 0 | [14] 0 | [15] 0

CC[N+](C)(CC)CCOC(=O)C1c2ccccc2Oc2ccccc21 [methantheline]
inactive: [1] 0 | [2] 0 | [3] 0 | [4] 0 | [5] 0 | [6] 0 | [7] 0 | [8] 0 | [9] 0 | [10] 0 | [11] 0 | [12] 0 | [13] 0 | [14] 0 | [15] 0

CC(C)NCC(O)c1ccc(O)c(O)c1 (stereo not given) [Isoproterenol hydrochloride]
inactive: [1] 0 | [2] 0 | [3] 0 | [4] 0 | [5] 0 | [6] 0 | [7] 0 | [8] 0 | [9] 0 | [10] 0 | [11] 0 | [12] 0 | [13] 0 | [14] 0 | [15] 0

CC(C)(C)NCC(O)c1ccc(O)c(CO)c1 (stereo not given) [albuterol]
inactive: [1] 0 | [2] 0 | [3] 0 | [4] 0 | [5] 0 | [6] 0 | [7] 0 | [8] 0 | [9] 0 | [10] 0 | [11] 0 | [12] 0 | [13] 0 | [14] 0 | [15] 0

COc1ccc(-c2noc(CSc3nnc(C)n3-c3ccc(OC)cc3)n2)cc1
inactive: [1] 0 | [2] 0 | [3] 0 | [4] 0 | [5] 0 | [6] 0 | [7] 0 | [8] 0 | [9] 0 | [10] 0 | [11] 0 | [12] 0 | [13] 0 | [14] 0 | [15] 0

S=P(N1CC1)(N1CC1)N1CC1 [thiotepa]
inactive: [1] 0 | [2] 0 | [3] 0 | [4] 0 | [5] 0 | [6] 0 | [7] 0 | [8] 0 | [9] 0 | [10] 0 | [11] 0 | [12] 0 | [13] 0 | [14] 0 | [15] 0

COCC(=O)N[C@@H](Cc1ccc(-c2cc(Cl)cc(Cl)c2)cc1)[C@H](O)[C@@H](O)C(=O)O
inactive: [1] 0 | [2] 0 | [3] 0 | [4] 0 | [5] 0 | [6] 0 | [7] 0 | [8] 0 | [9] 0 | [10] 0 | [11] 0 | [12] 0 | [13] 0 | [14] 0 | [15] 0

Cc1cc(C(=O)NNCc2ccccc2)no1 [isocarboxazid]
inactive: [1] 0 | [2] 0 | [3] 0 | [4] 0 | [5] 0 | [6] 0 | [7] 0 | [8] 0 | [9] 0 | [10] 0 | [11] 0 | [12] 0 | [13] 0 | [14] 0 | [15] 0

c1ccc2c(c1)CCCC2C1=NCCN1 (stereo not given) [tetrahydrozoline]
inactive: [1] 0 | [2] 0 | [3] 0 | [4] 0 | [5] 0 | [6] 0 | [7] 0 | [8] 0 | [9] 0 | [10] 0 | [11] 0 | [12] 0 | [13] 0 | [14] 0 | [15] 0

CC(C)c1ccc2oc3nc(N)c(C(=O)O)cc3c(=O)c2c1 [Amlexanox]
inactive: [1] 0 | [2] 0 | [3] 0 | [4] 0 | [5] 0 | [6] 0 | [7] 0 | [8] 0 | [9] 0 | [10] 0 | [11] 0 | [12] 0 | [13] 0 | [14] 0 | [15] 0

CCCNC(=O)NS(=O)(=O)c1ccc(Cl)cc1 [chlorpropamide]
inactive: [1] 0 | [2] 0 | [3] 0 | [4] 0 | [5] 0 | [6] 0 | [7] 0 | [8] 0 | [9] 0 | [10] 0 | [11] 0 | [12] 0 | [13] 0 | [14] 0 | [15] 0

O=C(O)CCCC[C@@H]1SC[C@@H]2NC(=O)N[C@@H]21 [Biotin]
inactive: [1] 0 | [2] 0 | [3] 0 | [4] 0 | [5] 0 | [6] 0 | [7] 0 | [8] 0 | [9] 0 | [10] 0 | [11] 0 | [12] 0 | [13] 0 | [14] 0 | [15] 0

CCCCOc1cc(C(=O)OCCN(CC)CC)ccc1N [oxybuprocaine]
inactive: [1] 0 | [2] 0 | [3] 0 | [4] 0 | [5] 0 | [6] 0 | [7] 0 | [8] 0 | [9] 0 | [10] 0 | [11] 0 | [12] 0 | [13] 0 | [14] 0 | [15] 0
